This is an account of results in PubChem BioAssay.

Molecules are shown by their SMILES. Values without a mark were called inactive.

The nature of the assay: growth of efflux-deficient E. coli DRC39 – strain DRC39, OD650, 48 h, E. coli filamentation inducers, primary screen (AID 1179).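 Note: screen aims at cell division blockers that make cells filament.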 As to conditions: E. coli DRC39 delta-acrAB growth, higher = more signal, called active from +8 up or from −8 down.
On to `C=C(/C(=C/C[C@@H](OC(C)=O)c1ccc(CO)o1)c1cc(C(=O)OC)ccc1OC)C(C)C`, for which the z-score was 0.533. Then `O=C1OCC=C[C@H]2OC34C=CCN(c5ccc6ccccc6c5)C(=O)[C@H]3N(CCCCCO)C(=O)[C@@H]4[C@@H]12` (stereo partly specified), with -1.3. Next, `COC(=O)[C@@]1(Cc2ccccc2)[C@H]2c3cc(C(=O)N4CCCC4)n(CCSCCO)c3C[C@H]2CN1C(=O)c1ccccc1`: -0.853; `NC(=O)[C@@H]1[C@H]2C(=O)O[C@H](c3ccccc3)[C@H](c3ccccc3)N2[C@H](c2ccc(OCCO)cc2)[C@@]12C(=O)Nc1ccc(C#CCCO)cc12`: 0.721.

Turning to `[N-]=[N+]=Nc1ccccc1C[C@]1(C(=O)NCc2ccccc2)COC(c2ccc(OCCCO)cc2)=N1`, the z-score was 0.161. Turning to `CN1C(=O)[C@@]2(Cc3ccccc3)N=C(c3ccc(OCCCO)cc3)O[C@H]2c2ccccc21`, the z-score is 0.514. For `CCOC(=O)C[C@H]1[C@H](OC(=O)c2ccccc2-c2ccccc2)[C@@H](NC(=O)c2ccc3ccccc3n2)c2cc(OCCCO)ccc2N1C(=O)c1ccccc1`, the z-score was -0.916. Then `Nc1cc(Br)ccc1C(=O)O`, with -0.138. `C=C(COC)C(=O)CC[C@@H](OC(=O)c1cccnc1)c1ccccc1OCCO`: the z-score is 0.206. `CCOC(=O)C1=C[C@@H](c2ccccc2)N(S(=O)(=O)c2ccc(C)cc2)[C@H]1c1ccccc1`: the z-score is -0.605. As to `CC(C)c1ccc(NN2C(C(O)Cc3ccccc3)C=CC3C(=O)N(c4ccccc4)C(=O)C32)cc1` (stereo unspecified), the z-score was -1.07.
